From PubChem BioAssay (Tox21)
Values joined by “and” are separate entries in the source; they are usually repeats but may differ in a detail not shown here. Equal entries are not always repeated. Results filed as inconclusive are left out. Entries that show only a call come without a potency. Values without a mark were called inactive. Active and inactive are the calls of the source. The call rests on the fitted dose curve; in most records, active means well fitted cell-killing curve with a large enough effect in the repeat runs; inconclusive means weak or mixed curves, or effect the other way; inactive means flat fitted curve, though single readings scatter.

Assays:
[1] = cAMP Responsive Elements (CRE) small molecule antagonists, cell-based qHTS assay: qHTS cell viability counter screen (AID 2060913); further: nearly all actives have a fitted effect of over 40% in size
Outline: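 Cytotoxicity counter screen multiplexed with the CRE-bla antagonist read: HEK293T cells in DMEM with dialyzed FBS and 25 mM HEPES were treated 3 hrs under 0.25 uM final NKH477, then viability measured by CellTiter-Glo luminescence.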

[2] = cAMP Responsive Elements (CRE) small molecule agonists, cell-based qHTS assay: qHTS cell viability counter screen (AID 2060914); further: nearly all actives have a fitted effect of over 50% in size
Outline: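 Cytotoxicity was measured as ATP luminescence (CellTiter-Glo, 30 min at room temperature) in the same wells as the CRE-bla FRET read-out. HEK293T CRE-bla cells had 3 h compound exposure at 37C/5% CO2.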
Potency means the concentration at half of the fitted maximal effect.

SMILES | Potency [1] | Potency [2] | viability change, negative = cytotoxic [1] | activity change, negative = cytotoxicity [2]
CC1=C(C=O)C(C)(C)CCC1 | inactive | inactive |  | 
OC(CCl)CCl | inactive | inactive |  | 
COc1ccc(Cl)cc1C | inactive | inactive |  | 
CO[Si](CCCn1c(=O)n(CCC[Si](OC)(OC)OC)c(=O)n(CCC[Si](OC)(OC)OC)c1=O)(OC)OC | inactive | inactive |  | 
C=CC(C)(C)CC(=O)OC | inactive | inactive |  | 
FC(F)(F)C(Cl)(Cl)Cl | inactive | inactive |  | 
CCCCCCCC/C=C\CCCCCCCC(=O)OCC | inactive | inactive |  | 
CCc1ccc(Br)cc1 | inactive | inactive |  | 
CC1(C)O[C@@H]2C[C@H]3[C@@H]4C[C@H](F)C5=CC(=O)CC[C@]5(C)[C@H]4[C@@H](O)C[C@]3(C)[C@]2(C(=O)CO)O1 | inactive | inactive |  | 
O=C(O)CCCCCCCCCCCC(=O)O | inactive | inactive |  | 
c1ccc2[nH]cnc2c1 | inactive | inactive |  | 
CO | inactive | inactive |  | 
CC(C)=CCC/C(C)=C/C(=O)O | inactive | inactive |  | 
C/C(CC(C)C)=N\O | inactive | inactive |  | 
CO[C@@H]1[C@@H](O[C@@H]2O[C@H](C)[C@@H](O[C@H]3C[C@@](C)(O)[C@@H](O)[C@H](C)O3)[C@H](N(C)C)[C@H]2O)[C@@H](CC=O)C[C@@H](C)[C@@H](O[C@@H]2CC[C@H](N(C)C)[C@@H](C)O2)/C=C/C=C/C[C@@H](C)OC(=O)C[C@H]1OC(C)=O | inactive | inactive |  | 
Cc1ccccc1C#N | inactive | inactive |  | 
CN(C)CCCN1c2ccccc2Sc2ccc(Cl)cc21 | inactive | inactive |  | 
CCCCCCCCNC | inactive | inactive |  | 
CCCCC=O | inactive | inactive |  | 

SMILES | Potency [1] | Potency [2] | viability change, negative = cytotoxic [1] | activity change, negative = cytotoxicity [2]
CC1=CC(=O)CCC1 | inactive | inactive |  | 
CN1CCC(=C2c3ccccc3CC(=O)c3sccc32)CC1 | inactive | inactive |  | 
CC(C)(C)c1ccc(CCC=O)cc1 | inactive | inactive |  | 
CC(=O)C(=O)O | inactive | inactive |  | 
CCCC(=O)C(CC)Sc1ccoc1C (configuration not stated) | inactive | inactive |  | 
C1COC1 | inactive | inactive |  | 
CC1(C)[C@@H](O[C@H]2O[C@H](C(=O)O)[C@@H](O)[C@H](O)[C@H]2O[C@@H]2O[C@H](C(=O)O)[C@@H](O)[C@H](O)[C@H]2O)CC[C@]2(C)[C@H]3C(=O)C=C4[C@@H]5C[C@@](C)(C(=O)O)CC[C@]5(C)CC[C@@]4(C)[C@]3(C)CC[C@@H]12 | inactive | inactive |  | 
CCCCCN(CCCCC)C(=O)C(CCC(=O)O)NC(=O)c1ccc(Cl)c(Cl)c1 (configuration not stated) | inactive | inactive |  | 
O=C=NCCCCCCN=C=O | inactive | inactive |  | 
CO/N=C(\C(=O)N[C@@H]1C(=O)N2C(C(=O)O)=C(CSc3nc(=O)c(O)nn3C)CS[C@H]12)c1csc(N)n1 | inactive | inactive |  | 
Cc1cc(O)cc2c1O[C@](C)(CCC[C@H](C)CCC[C@H](C)CCCC(C)C)CC2 | inactive | inactive |  | 
CCN(CC)CCNC(=O)c1cc(S(C)(=O)=O)ccc1OC | inactive | inactive |  | 
CC1(C)S[C@@H]2[C@H](NC(=O)C(c3ccccc3)S(=O)(=O)O)C(=O)N2[C@H]1C(=O)O (some centres not stated) | inactive | inactive |  | 
Cc1ccccc1C(=O)N1CC/C(=N\OS(=O)(=O)O)c2ccc(Cl)cc21 | inactive | inactive |  | 
CCC(O)OC(O)CC (configuration not stated) | inactive | inactive |  | 
CCOCCOCC | inactive | inactive |  | 
CCn1cc(C(=O)O)c(=O)c2cc(F)c(N3CCN(C)CC3)cc21 |  |  | 3.1% [at 18.9 µM] | 12% [at 18.9 µM]
FC(F)(F)c1ccccc1-n1ccnc1 | inactive | inactive |  | 
Cc1ccc(C)c(N)c1 | inactive | inactive |  | 

SMILES | Potency [1] | Potency [2] | viability change, negative = cytotoxic [1] | activity change, negative = cytotoxicity [2]
CC1=CC(=C(c2ccc(N)cc2)c2ccc(N)cc2)C=CC1=N |  |  | -2.05% [at 8.39 µM] | -0.199% [at 8.39 µM]
Nc1cc(=O)[nH]c(N)n1 | inactive | inactive |  | 
C=Cc1ccc(OC(C)=O)cc1 | inactive | inactive |  | 
CC(=O)CCC(C)C | inactive | inactive |  | 
CC(=O)OC(C)(C)C1CC=C(C)CC1 (configuration not stated) | inactive | inactive |  | 
Cc1cc(Cc2cc(C)cc(C(C)(C)C)c2O)c(O)c(C(C)(C)C)c1 | 54.8 µM (active) and 40.3 µM (active) | 34.6 µM (active) and 54.5 µM (active) |  | 
Brc1c2ccccc2cc2ccccc12 | inactive | inactive |  | 
CCN(CC)C(=O)/C(C#N)=C/c1cc(O)c(O)c([N+](=O)[O-])c1 | inactive | inactive |  | 
Oc1ccc2c(c1)-c1ccccc1C2 | inactive | inactive |  | 
CC(=O)c1nccs1 | inactive | inactive |  | 
Cc1cc(C)cc(OCC2CNC(=O)O2)c1 (configuration not stated) | inactive | inactive |  | 
CC(O)C(=O)O (configuration not stated) | inactive | inactive |  | 
O=C(O)c1cc(=O)c2ccccc2o1 | inactive | inactive |  | 
Nc1ccccc1[N+](=O)[O-] | inactive | inactive |  | 
NS(=O)(=O)c1cc2c(cc1Cl)NC(C1CC3C=CC1C3)NS2(=O)=O (configuration not stated) | inactive | inactive |  | 
COC(=O)CCS | inactive | inactive |  | 
C1CCCC1 | inactive | inactive |  | 
CC(O)C1CCCCC1 (configuration not stated) | inactive | inactive |  | 
